Screening data as filed in PubChem.
TDP1 cell CPT: qHTS for Inhibitors of human tyrosyl-DNA phosphodiesterase 1 (TDP1): qHTS in cells in presence of CPT; chicken DT40 Tdp1-/-;hTDP1 cells + 20 nM CPT, ATP luminescence, 48 h; Potency, µM (highest dose often 46.2 µM), hits mostly inhibitors; actives 12% (n = 420,000); AID 686979, 2013; further: nearly all actives have a fitted effect of over 55% in size
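Cell growth measured by CellTiter-Glo luminescence after a minimum 48 h, 37 C compound exposure with 20 nM CPT in Tdp1-knockout DT40 cells stably expressing hTDP1, seeded 400/well; qHTS titration format.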
TDP1 cell noCPT: qHTS for Inhibitors of human tyrosyl-DNA phosphodiesterase 1 (TDP1): qHTS in cells in absence of CPT | Potency, µM (top dose mostly 46.2 µM), usual class: inhibitors | DT40 Tdp1-/- hTDP1 cells, no CPT, ATP luminescence, 48 h | actives 15% (n = 420,000); further: nearly all actives have a fitted effect of over 55% in size
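Luminescent ATP content (CellTiter-Glo) served as the growth readout. Knockout chicken DT40 cells expressing human TDP1 were exposed to compounds without camptothecin for a minimum 48 hr at 37 °C.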
HT1080-NT tox: qHTS for induction of synthetic lethality in tumor cells producing 2HG: qHTS for the HT-1080-NT fibrosarcoma cell line; HT-1080-NT fibrosarcoma viability, CellTiter-Glo ATP luminescence, 48 h; Potency, µM (doses to about 46.1 µM), actives largely listed as cytotoxic; actives 1.6% (n = 360,000); AID 686970, 2013;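 further: NT is the 2HG producing partner of a matched IDH1 knockdown line; nearly all actives have a fitted effect of over 55% in size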
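Read-out is CellTiter-Glo luminescence after 10 minutes at room temperature, following 48 hours' compound treatment of HT-1080-NT cells (750 cells/well, RPMI, 5% FBS, 37 degrees C).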
IL-1B inflam inh: qHTS for Inhibitors of Inflammasome Signaling: IL-1-beta AlphaLISA Primary Screen; THP-1 LPS/ATP IL-1B secretion, AlphaLISA, 16 h; stronger effect = lower value; actives 4.7% (n = 360,000); activity change, % at 57.5 µM; in the data active means activity change below about -50%; inconclusive means mostly about -30% to -49%
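THP-1 cells pretreated 1 hr with compounds (up to 57.5 uM final), then stimulated with LPS (250 ng/mL final) plus ATP (1.25 mM final); secreted IL-1B measured by AlphaLISA after 16 hr, decreased signal indicating inhibition.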
HT1080 IDH1KD tx: qHTS for induction of synthetic lethality in tumor cells producing 2HG: qHTS for the HT-1080-IDH1KD cell line | Potency, µM (series often up to 46.1 µM), actives largely listed as cytotoxic | AID 686971, 2013 | HT-1080 IDH1 knockdown viability, ATP luminescence, 48 h | actives 2% (n = 360,000)
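Assay cells: HT-1080 with IDH1 knockdown, 750 per well, RPMI/5% FBS. Exposure: 48 h at 37 °C following 2 h pre-incubation. Read: CellTiter-Glo luminescence; fitted concentration-response, curve class assigned.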
Numbers stand for hits; ! = a repeat was not active; [ ] = remark or other dose. In the library only some 19% were active in any assay of this set; here they are far more common. Unless noted, the call rests on the fitted dose curve; in most records, active means well fitted curve in the direction sought with a large enough effect; inconclusive means small, poorly fitted or top-dose-only effect, or another doubt; inactive means no such curve, though single readings can be large; an effect the other way counts as inactive or inconclusive.

What do the screens show for `COc1ccc(S(=O)(=O)NCc2ccncc2)cc1NC(=O)c1ccc(Cl)cc1`?
TDP1 cell CPT: 16µM; TDP1 cell noCPT: 15µM; HT1080-NT tox: inactive; IL-1B inflam inh: -67; HT1080 IDH1KD tx: inactive

What do the screens show for `Cc1ccc(Cc2c(-c3ccc(C)cc3)nc3c(Cl)cc(C(F)(F)F)cn23)cc1`?
TDP1 cell CPT: inconclusive; TDP1 cell noCPT: inconclusive; HT1080-NT tox: inactive; IL-1B inflam inh: inactive; HT1080 IDH1KD tx: inactive

What do the screens show for `COc1ccc(NC2=C(NC(C)=O)C(=O)c3ccccc3C2=O)cc1`?
TDP1 cell CPT: 13µM; TDP1 cell noCPT: 18µM; HT1080-NT tox: inactive; IL-1B inflam inh: inactive; HT1080 IDH1KD tx: inconclusive

Results for CNC(=O)c1cc(Nc2nnc(-c3ccc(O)cc3)c3ccccc23)ccc1OC ?
TDP1 cell CPT: 16.4µM!; TDP1 cell noCPT: inconclusive; HT1080-NT tox: inactive; IL-1B inflam inh: -58.6; HT1080 IDH1KD tx: inactive

Results for CCN=C(NCC)SC1CC(=O)N(c2ccccc2)C1=O (centres undefined) ?
TDP1 cell CPT: inactive; TDP1 cell noCPT: inactive; HT1080-NT tox: inactive; IL-1B inflam inh: inactive; HT1080 IDH1KD tx: inactive

What do the screens show for `Cc1cccc(C)c1NC(=O)COC(=O)c1ccc(N2CCCC2)c([N+](=O)[O-])c1`?
TDP1 cell CPT: inactive; TDP1 cell noCPT: inconclusive; HT1080-NT tox: inactive; IL-1B inflam inh: inactive; HT1080 IDH1KD tx: inactive

How did CN1Cc2c(N3CCOCC3)nc3sc(C(=O)c4ccc(Br)cc4)c(N)c3c2CC1(C)C do in these assays?
TDP1 cell CPT: 4.1µM; TDP1 cell noCPT: 5.2µM; HT1080-NT tox: 23µM; HT1080 IDH1KD tx: 13µM

Results for O=C(/C=C/c1ccc(Br)cc1)NC(=O)c1ccccc1O ?
TDP1 cell CPT: inactive; TDP1 cell noCPT: inconclusive; HT1080-NT tox: inactive; IL-1B inflam inh: -94.9; HT1080 IDH1KD tx: inconclusive

Results for COc1ccc(Nc2nc3nonc3nc2N2CCCCC2)cc1 ?
TDP1 cell CPT: inactive; TDP1 cell noCPT: inactive; HT1080-NT tox: inactive; IL-1B inflam inh: inactive; HT1080 IDH1KD tx: inactive

How did COc1ccc(CCNC(=O)C2CC3Cn4c(nc5ccccc54)C3N2Cc2ccccc2)cc1 (centres undefined) do in these assays?
TDP1 cell CPT: inconclusive; TDP1 cell noCPT: 18µM; HT1080-NT tox: inactive; IL-1B inflam inh: inactive; HT1080 IDH1KD tx: inactive

Results for COc1ccc(-c2oc3cccnc3c2C#CC2(O)CCCCC2)cc1 ?
TDP1 cell CPT: inconclusive; TDP1 cell noCPT: 23.1µM; HT1080-NT tox: inconclusive; IL-1B inflam inh: -55.7; HT1080 IDH1KD tx: inconclusive

What do the screens show for `CSc1nsc(SCC(=O)Nc2ccc(F)cc2F)n1`?
TDP1 cell CPT: inactive; TDP1 cell noCPT: inactive; HT1080-NT tox: inactive; IL-1B inflam inh: inactive; HT1080 IDH1KD tx: inactive

What do the screens show for `Cc1ccc(-n2c(=O)c3c(cnn3C)n(Cc3ccc(Cl)cc3)c2=O)cc1`?
TDP1 cell CPT: inactive; TDP1 cell noCPT: inconclusive

What do the screens show for `COc1cccc(CN2C(=O)c3ccccc3Sc3ccc(C(=O)NCc4ccccc4)cc32)c1`?
TDP1 cell CPT: inactive; TDP1 cell noCPT: inactive

What do the screens show for `COC(=O)c1c(NC(=O)CN2C(=O)NC3(CCCCC3C)C2=O)sc2c1CCC2` (centres undefined)?
TDP1 cell CPT: inconclusive; TDP1 cell noCPT: inconclusive; HT1080-NT tox: inactive; IL-1B inflam inh: -52; HT1080 IDH1KD tx: inconclusive

Results for COC(=O)Nc1nnc(-c2ccncc2)s1 ?
TDP1 cell CPT: inconclusive; TDP1 cell noCPT: inactive; HT1080-NT tox: inactive[9.24 µM]; IL-1B inflam inh: inactive; HT1080 IDH1KD tx: inactive

How did CN(N=Cc1ccccc1O)c1ccc2ccccc2n1 do in these assays?
TDP1 cell CPT: inactive; TDP1 cell noCPT: inactive; HT1080-NT tox: inactive; IL-1B inflam inh: inactive; HT1080 IDH1KD tx: inactive

What do the screens show for `CN(C(=O)CSc1nc2ccccc2n1CCc1ccccc1)C1CCS(=O)(=O)C1` (centres undefined)?
TDP1 cell CPT: inactive; TDP1 cell noCPT: inactive; HT1080-NT tox: inactive; IL-1B inflam inh: inconclusive; HT1080 IDH1KD tx: inactive

Results for Cc1ccc(SCC(=O)Nc2ccccc2N2CCOCC2)cc1 ?
TDP1 cell CPT: inconclusive; TDP1 cell noCPT: inconclusive; HT1080-NT tox: inactive; IL-1B inflam inh: inactive; HT1080 IDH1KD tx: inactive

How did O=C(Cc1ccc(S(=O)(=O)N2CCOCC2)s1)Nc1ccccc1Br do in these assays?
TDP1 cell CPT: inactive; TDP1 cell noCPT: inactive; HT1080-NT tox: inactive; IL-1B inflam inh: inactive; HT1080 IDH1KD tx: inactive

Results for Clc1ccc(/C=C/c2ccnc3ccccc23)c(Cl)c1 ?
TDP1 cell CPT: 5.6µM; TDP1 cell noCPT: 3.5µM

Results for COc1cccc(N(C(=O)c2ccco2)c2nc(-c3sc(NC(=O)c4ccco4)nc3C)cs2)c1 ?
TDP1 cell CPT: 15µM; TDP1 cell noCPT: 15µM; HT1080-NT tox: inactive; IL-1B inflam inh: inactive; HT1080 IDH1KD tx: inactive

Results for COc1cc2c(cc1OC)C(=O)N1[C@H]3c4cc(C)ccc4OC[C@@H]3[C@H](c3ccccc3)[C@]1(C)C(=O)N2 ?
TDP1 cell CPT: 18µM; TDP1 cell noCPT: 21µM; HT1080-NT tox: inconclusive; IL-1B inflam inh: -51; HT1080 IDH1KD tx: 16µM

Results for Nc1cc(-c2ccc(OC(F)(F)F)cc2)nn1-c1ccc(Cl)c(Cl)c1 ?
TDP1 cell CPT: inconclusive; TDP1 cell noCPT: inconclusive; HT1080-NT tox: inconclusive; IL-1B inflam inh: -65; HT1080 IDH1KD tx: inconclusive

What do the screens show for `CCc1ccc(C(=O)Cc2cc3cccc(OC)c3oc2=O)cc1`?
TDP1 cell CPT: inactive; TDP1 cell noCPT: inactive; HT1080-NT tox: inactive; IL-1B inflam inh: inactive; HT1080 IDH1KD tx: inactive

How did O=C(c1[nH]c(C(F)(F)F)nc1-c1ccccc1)N1CCc2c([nH]c3ccccc23)C1 do in these assays?
TDP1 cell CPT: 5.8µM; TDP1 cell noCPT: 5.8µM; HT1080-NT tox: inconclusive; IL-1B inflam inh: inactive; HT1080 IDH1KD tx: 4.61µM

What do the screens show for `C=CCNC(=O)/C(C#N)=C/c1c(C)nn(-c2ccccc2)c1Cl`?
TDP1 cell CPT: inconclusive; TDP1 cell noCPT: inconclusive; HT1080-NT tox: inconclusive; IL-1B inflam inh: -68; HT1080 IDH1KD tx: inconclusive

Results for CCN(Cc1ccccc1)C(=O)COc1cc(=O)n(CC)c2ccccc12 ?
TDP1 cell CPT: inconclusive; TDP1 cell noCPT: 21µM; HT1080-NT tox: inactive; IL-1B inflam inh: inactive; HT1080 IDH1KD tx: inactive

Results for O=C(CSC1CN(C(c2ccccc2)c2ccccc2)C1)N/N=C/c1ccccc1 ?
TDP1 cell CPT: 16µM; TDP1 cell noCPT: inconclusive; HT1080-NT tox: inconclusive; IL-1B inflam inh: inactive; HT1080 IDH1KD tx: 23µM

What do the screens show for `C=CCS/C(N)=N\N=C\c1c(O)ccc2ccccc12`?
TDP1 cell CPT: inconclusive; TDP1 cell noCPT: inconclusive; HT1080-NT tox: inactive; IL-1B inflam inh: inactive; HT1080 IDH1KD tx: inactive
